Key:
[1] = test system: P. falciparum NF54-pfs16-GFP early (I-III) stage gametocytes; test: relative % inhibition of viable gametocyte number; higher = more gametocytocidal; conditions: stage: early (I-III) gametocyte, incubation 72 h
Method in brief: (§1)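 Relative inhibition was normalised to in-plate vehicle and positive-control wells, with viable gametocytes defined on confocal images as elongated GFP objects whose MitoTracker Red signal exceeded a cut-off. NF54 pfs16-GFP gametocytes, magnet-isolated at early (I/IIa, day 2) or late (day 8) stage, were plated at 10% parasitaemia, 0.1% haematocrit with compound at 5 or 0.5 µM. Plates were incubated 72 h at 37°C, 5% CO2, 5% O2, then stained overnight.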

[2] = test system: P. falciparum NF54-pfs16-GFP late (IV-V) stage gametocytes; test: as above; conditions: stage: late (IV-V) gametocyte, incubation 72 h
Method in brief: as §1

Row | Structure (SMILES) | relative % inhibition ([1]; 0.5 µM) [%] | relative % inhibition ([1]; 5 µM) [%] | relative % inhibition ([2]; 0.5 µM) [%] | relative % inhibition ([2]; 5 µM) [%]
1 | CC(C)(C)C(=O)Nc1ccc(C(=O)Nc2cccc(-c3nc4ccccc4[nH]3)c2)cc1 | 7.02 | 15.3 | 3.45 | 17.3
2 | O=C(Nc1ccc(N2CCCCC2)c(Cl)c1)c1ccc(Br)o1 | 5.95 | 8.62 | 6.1 | 22.2
3 | COc1cccc(NC(=O)Cn2c(C)c(C#N)c3ccccc32)c1 | 17 | 45.2 | -4.97 | 29.8
4 | O=C1c2ccccc2C2=Nc3ccccc3SC(c3cccc(F)c3)C12 (stereo not drawn) | 30.8 | 27.4 | 43.7 | 83.8
5 | c1ccc(C2=Nc3ccccc3N=C(c3ccccc3)c3ccccc32)cc1 | 35.8 | 101 | 15.2 | 47.2
6 | CCOc1cccc2sc(N(Cc3cccnc3)C(=O)C3CCCCC3)nc12 | 16.6 | 53.7 | -9.86 | 11.9
7 | CN(C)c1ccc(-c2nc3cc(N)ccc3[nH]2)cc1 | -6.62 | 18.8 | -13.1 | -10.8
8 | Cn1c(=O)n(C)c2cc(CNCCNc3ccnc4cc(Cl)ccc34)ccc21 | 86.6 | 29.6 | 37.6 | 90.2
9 | O=C(CSc1nccn2nc(-c3ccccc3)cc12)Nc1cc(C(F)(F)F)ccc1Cl | 3.61 | -9.64 | 15.1 | -0.775
10 | COc1cccc(Cn2c(Oc3ccccc3)nc3c2c(=O)n(C)c(=O)n3C)c1 | 1.22 | -14 | 6.35 | 9.52
11 | N=c1n(CCN2CCCCC2)c2ccccc2n1CC(O)c1cccc(Br)c1 (stereo not drawn) | 6.75 | 94.5 | 25.5 | 55.6
12 | O=C(Nc1ccc(Cl)c(Cl)c1)Nc1ccc(Cl)c(Cl)c1 | 4.74 | 96 | 17.5 | 48.8
